Compound activity as filed in PubChem BioAssay.
KCNH2 3.1 block: KCNH2 3.1 (human) potassium channel inhibition; U2OS KCNH2 3.1, thallium flux FluxOr; hits give low values; activity change, % (tested at about 1.8 µM); actives 0.95% (n = 340,000); AID 720553;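 active = maximum activity change below -70%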;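 also: thallium influx rate constant from kinetic fluorescence after stimulation buffer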
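Steps: virus added to U2OS suspension (4 h, RT, dark); medium with 10% FBS added, cells plated, 37 C overnight; FluxOr/Red40 loading buffer 45 min RT; stimulation buffer, 2 min kinetic read; rate constant normalized.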
RXFP1 ag: activates the human relaxin receptor RXFP1 | AID 2676 | HEK293T-RXFP1 cAMP TR-FRET, 30 min; response scale: percent of porcine relaxin response, buffer zero | actives 0.3% (n = 370,000) | Potency, µM (series often up to 57.5 µM), for the others: top-dose activation, most hits filed as activators | Q9HBX9; active = well fitted activation curve with a large enough effect; also: potency is read from the fitted curve at half-maximal effect; nearly all actives have a fitted effect of over 60% in size
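HEK293 cells stably expressing RXFP1, treated 30 min at 37C with compounds plus PDE4 inhibitor Ro 20174; cAMP measured by HTRF TR-FRET. Normalized to buffer and 29 nM porcine relaxin; EC50 by Hill fit.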
RXFP1 antag: blocks the human relaxin receptor RXFP1. actives 0.59% (n = 350,000). Q9HBX9. activity change, negative = inhibition, % at 57.5 µM. HEK293-RXFP1, relaxin-stimulated cAMP HTRF, 30 min; hits give low values;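 active = activity change of -60% or lower, but not beyond a set lower limit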
Akt phos inh: Akt phosphorylation inhibition; Neuro2A IGF-stimulated pAkt S473 HTRF, 20 min; hits give low values; activity change, % for hits at 50 µM; actives 0.32% (n = 360,000); in the data active = activity change below about -80%
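Neuro2A cells in DMEM with 0.5% FBS, overnight at 37 deg C, given compound at single 50 µM final, then IGF (6 nM final) for 20 min at 37 deg C. Lysed; phospho-Akt Ser473 by HTRF after 24 h, 665/615 ratio.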
KCNH2 WT inh: blocks the wildtype human KCNH2 potassium channel; Q12809; U2OS, BacMam KCNH2, thallium flux FluxOr; hits give low values; activity change, % at 1.84 µM; actives 0.37% (n = 340,000); AID 720551;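 active = maximum activity change below -70%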
Target sequence (Q12809 whole entry, looked up): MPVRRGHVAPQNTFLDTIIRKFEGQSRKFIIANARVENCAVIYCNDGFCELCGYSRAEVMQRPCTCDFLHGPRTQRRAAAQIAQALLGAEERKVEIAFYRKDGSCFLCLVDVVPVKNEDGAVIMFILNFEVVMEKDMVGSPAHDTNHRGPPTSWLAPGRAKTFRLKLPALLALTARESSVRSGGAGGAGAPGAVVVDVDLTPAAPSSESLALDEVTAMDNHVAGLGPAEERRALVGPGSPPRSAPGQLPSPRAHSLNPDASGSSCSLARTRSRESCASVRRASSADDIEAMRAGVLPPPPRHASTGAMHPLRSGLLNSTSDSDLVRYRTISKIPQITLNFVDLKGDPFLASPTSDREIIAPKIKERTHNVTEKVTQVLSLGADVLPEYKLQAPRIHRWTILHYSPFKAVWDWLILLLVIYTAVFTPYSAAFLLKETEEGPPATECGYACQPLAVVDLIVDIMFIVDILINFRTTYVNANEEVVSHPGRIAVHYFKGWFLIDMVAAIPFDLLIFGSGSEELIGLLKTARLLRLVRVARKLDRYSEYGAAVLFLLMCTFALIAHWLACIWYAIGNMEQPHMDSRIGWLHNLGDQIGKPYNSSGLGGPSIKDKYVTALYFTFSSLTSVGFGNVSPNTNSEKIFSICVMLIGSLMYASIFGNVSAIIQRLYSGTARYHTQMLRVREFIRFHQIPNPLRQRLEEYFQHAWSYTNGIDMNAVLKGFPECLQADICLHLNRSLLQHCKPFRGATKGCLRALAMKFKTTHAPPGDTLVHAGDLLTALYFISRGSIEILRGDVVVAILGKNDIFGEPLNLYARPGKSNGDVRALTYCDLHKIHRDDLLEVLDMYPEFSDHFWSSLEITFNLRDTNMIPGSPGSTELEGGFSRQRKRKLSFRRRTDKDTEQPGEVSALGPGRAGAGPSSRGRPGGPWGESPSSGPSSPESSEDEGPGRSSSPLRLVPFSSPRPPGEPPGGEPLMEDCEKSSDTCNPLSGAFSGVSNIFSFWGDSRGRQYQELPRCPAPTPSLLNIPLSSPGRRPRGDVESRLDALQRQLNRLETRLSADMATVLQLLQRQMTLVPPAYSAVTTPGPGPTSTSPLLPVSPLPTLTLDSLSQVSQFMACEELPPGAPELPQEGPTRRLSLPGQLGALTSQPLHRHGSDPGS
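U2OS cells transduced with wild-type KCNH2 virus are loaded with FluxOr dye for 45 min, and thallium flux is measured in kinetic reads before and after stimulation buffer. Rate constants are normalized to DMSO controls.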
The depositor's hits bear a star; i = inactive; ? = inconclusive; nt = no result given. Hits are enriched below; roughly 1.7% of the tested compounds scored in any of these assays. % is scaled to controls: 0 for no effect and ±100 for the full control effect.

SMILES	KCNH2 3.1 block	RXFP1 ag	RXFP1 antag	Akt phos inh	KCNH2 WT inh
COc1cc(/C=C2/NC(=O)N(Cc3ccccc3F)C2=O)ccc1Oc1ccc([N+](=O)[O-])cn1	4	2%	-4	i	4
COc1ccccc1C(=O)NCCC(=O)Nc1nc2ccccc2[nH]1	11	1%	-86*	i	-2
CC(C)CNC(=O)COC(=O)c1ccc(F)cc1Cl	1	1%	0	i	1
Cc1nonc1OCCNCCNc1ccc([N+](=O)[O-])cc1Cl	-1	0%	-4	i	27
Cc1ccccc1OCC(=O)NNC(=O)c1ccc(-c2ccccc2)cc1	-13	1%	-7	-83%*	-6
Cc1ccc(C(CC(=O)NCc2ccco2)c2ccccc2)c(O)c1 (stereo not drawn)	-15	-2%	-21	i	-18
Clc1ncnc2scc(-c3ccccc3)c12	-12	1%	4	i	1
Cc1ccc2nc(NC(=O)CS(=O)(=O)Cc3ccccc3)sc2c1	13	-1%	-15	i	-3
Nc1nc(Cl)cc(N2CCC(c3cc(-c4ccc(Cl)cc4)n[nH]3)CC2)n1	-74*	-2%	5	i	1
Cc1ccc2nc(N(CCN(C)C)C(=O)/C=C/c3cccs3)sc2c1	-101*	0%	-6	i	-16
CCOc1cc(CNCc2ccccc2)ccc1OCc1ccc(Cl)cc1	-3	-3%	-96*	i	36
Cc1ccc(N2CCN(C(=O)c3cn(CC4CCCCC4)nn3)C(C)C2)cc1 (stereo not drawn)	-71*	nt	-4	i	-6
CCOC(=O)C1=C(C)N=C2SC(C)C(=O)N2C1c1ccc(OC(C)=O)c(OC)c1 (stereo not drawn)	0	2%	4	-104%*	7
O=C(O)c1cc(-c2c[nH]c3ccccc23)nc2ccc3ccccc3c12	-98*	27%	-27	i	-15
CCCN1C(=O)C(Cc2nc3ccccc3c(=O)n2-c2cccc(C)c2)c2ccccc21 (stereo not drawn)	nt	-3%	-18	nt	nt
Cc1ccc(-n2ncc3c2CCCC3NC(=O)CCc2c(C)noc2C)cc1C (stereo not drawn)	-1	-3%	5	i	-1
COc1cc(CCC(=O)OCC(=O)Nc2ccccc2OC(F)F)cc(OC)c1OC	-13	3%	-15	i	0
Cc1oc(/N=C/c2c(O)ccc3ccccc23)c(C#N)c1C	nt	3%	nt	nt	nt
O=[N+]([O-])c1ccc(COc2cccc3cccnc23)cc1	14	3%	-6	i	8
CCCCSc1nnc(-c2ccc(C)cc2)n1C	8	-1%	-15	-113%*	6
Fc1cccc(Cl)c1C1Nc2cccc3cccc(c23)N1	6	0%	-4	i	-4
O=C(O)c1cccnc1Nc1ccc(Cl)cc1	-3	4%	8	i	-4
N#CCC(=O)Nc1ccc(C(=O)OCC(=O)Nc2ccccc2Sc2ccccc2)cc1	-4	3%	1	i	-6
O=C(c1cccc(C(F)(F)F)c1)C1CCCN(Cc2cccn2-c2ncccn2)C1 (stereo not drawn)	-9	2%	-5	i	-72*
CCC1CCCCN1CCCNC(=O)c1ccc(/C=C2/Sc3ccccc3NC2=O)cc1 (stereo not drawn)	-96*	0%	5	i	?
SMILES	KCNH2 3.1 block	RXFP1 ag	RXFP1 antag	Akt phos inh	KCNH2 WT inh
Cc1cc(NCCCn2ccnc2)n2nc(-c3ccc(F)cc3)cc2n1	0	2%	-12	i	17
O=C(NCc1ccc(C(F)(F)F)cc1)C12CN(Cc3ccccc3)CC1C(c1cccc([N+](=O)[O-])c1)=NO2 (stereo not drawn)	-27	1%	nt	i	-15
CCCCCCCCOC(=O)c1c(CSC(=N)N)n(C)c2cc(Br)c(OC(C)=O)cc12	-102*	0%	3	i	-95*
Cc1ccc(CSc2nc(=O)c3c(C)cc(C)nc3n2C2CC2)cc1	nt	10%	-62*	nt	nt
Cc1nnc2n(-c3ccc(Cl)cc3)c(=O)c3c4c(sc3n12)CN(C)CC4	nt	-1%	nt	nt	nt
CC1CCCCC12NC(=O)N(CC(=O)NC(=O)Nc1ccc3c(c1)OCCO3)C2=O (stereo not drawn)	-14	2%	0	i	-2
Cn1cc(CN2CCC(C(=O)Nc3cccc(-c4cccc(F)c4)c3)CC2)cn1	-36	0%	-3	i	21
Cc1c(C(=O)N2CCOCC2)oc2c1-c1nn(CC(=O)NCc3cccc(F)c3)cc1CC2	nt	-2%	11	nt	nt
CC(C)NC(=S)N(C)C1(c2ccccc2Cl)CCCCC1=O (stereo not drawn)	-93*	2%	2	i	-12
OCC1(Cc2cccc(Cl)c2)CCCN(Cc2ccc(F)c(F)c2)C1 (stereo not drawn)	?	-1%	-28	i	3
COc1ccc(CNCCc2ccc(Cl)cc2)cc1OCc1ccccc1	-71*	0%	-31	i	-2
COc1ccc(OC)c(C2C(C#N)=C(N)Oc3c2c(C)nn3-c2cccc(Cl)c2)c1 (stereo not drawn)	-94*	0%	7	i	4
O=C(Cc1ccc(-n2cccc2)cc1)NCc1cccs1	-89*	7%	-2	i	-10
CN(C(=O)CSc1ncnc2ccccc12)C1CCS(=O)(=O)C1 (stereo not drawn)	11	8%	5	i	-7
COc1ccc(C2(c3ccc(OC)cc3)NC(=O)N(CC(=O)Nc3ccc(OC(F)F)cc3)C2=O)cc1	nt	0%	-14	i	-83*
CN1CCN(c2nc(Nc3ccc(F)cc3)nc(Nc3ccc(F)cc3)n2)CC1	?	-3%	-3	i	-3
O=C(N/N=C/c1cccc([N+](=O)[O-])c1)c1cccc(Br)c1	8	0%	-9	i	-1
N#Cc1cc([N+](=O)[O-])ccc1N1CCN(c2ccccc2O)CC1	2	0%	-14	i	0
COc1ccc(CCNC(=O)c2ccc(Cl)cc2)cc1OC	-8	1%	-6	i	2
COCCN(CCOC)C(=O)CC(=O)N(CCOC)CCOC	18	2%	2	i	10
C=CC[n+]1c(C)csc1Nc1ccc(C(=O)O)cc1	-79*	3%	-3	i	nt
O=C(Nc1ccc(N2CCN(C(=O)c3ccc(Cl)cc3)CC2)cc1)c1ccc(Br)o1	-90*	0%	-8	i	-7
C[C@H](CO)N1C[C@H](C)[C@@H](CN(C)C(=O)Nc2ccccc2)Oc2ccc(NC(=O)Nc3ccc4c(c3)OCO4)cc2C1=O	-120*	nt	nt	i	-17
NS(=O)(=O)c1ccc(N2N=C(c3ccc(Br)cc3)CC2c2ccc(F)cc2)cc1 (stereo not drawn)	-19	16%	-1	i	2
CN(C)c1ccc(C(C#N)c2ccccc2)nn1 (stereo not drawn)	-10	-3%	-69*	i	-6
CN(C)c1ccc(/C=C/C(=O)c2cccc(Br)c2)cc1	-115*	-2%	4	i	-149*
CCC(=O)c1ccc(OCC(O)CN2CCOCC2)cc1 (stereo not drawn)	3	1%	6	i	15
C/C(=N\NC(=O)c1c(Cl)c(C)nn1C)c1cccc(NC(=O)COc2ccc(Cl)cc2)c1	-82*	-1%	-5	i	-1
